In PubChem BioAssay AID1159580 (chemical genetic matrix, 2015):
About 2,000 (36%) of roughly 5,500 compounds were called active. Not shown: some 18% with an inconclusive outcome. Cut-off read from the data, not from the text of the source: active = normalized growth mostly below about 0.91 (no sharp cut-off); inconclusive = no clear call, values can overlap the other calls; inactive = mostly above about 0.92. This is one part of the list.

Assay: chemical genetic growth profiling, strain panel (AID 1159580);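 note: tested at 20 µM; growth read once vehicle control cultures reached saturation at 30 °C; 1 = growth at the plate median or of vehicle wells; lower values mean less growth of the strain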
Details: S. cerevisiae deletion strains, growth OD

Measured: normalized growth

CNS(=O)(=O)c1ccc(NC(=O)c2ccccc2C(=O)O)cc1
inactive: locus YAL021C, strain ccr4, stronger effect = lower value 1 | locus YAL026C, strain drs2, stronger effect = lower value 1 | locus YAL030W, strain snc1, stronger effect = lower value 1 | locus YBL061C, strain skt5, stronger effect = lower value 0.993 | locus YBR009C, strain hhf1, stronger effect = lower value 0.998 | locus YBR023C, strain chs3, stronger effect = lower value 1 | locus YBR171W, strain sec66, stronger effect = lower value 0.996 | locus YBR231C, strain swc5, stronger effect = lower value 0.991 | locus YBR279W, strain paf1, stronger effect = lower value 1 | locus YCL011C, strain gbp2, stronger effect = lower value 0.993 | locus YCL016C, strain dcc1, stronger effect = lower value 1 | locus YCL061C, strain MRC1, stronger effect = lower value 1 | locus YCL069W, strain vba3, stronger effect = lower value 1 | locus YCR088W, strain abp1, stronger effect = lower value 0.999 | locus YDL005C, strain med2, stronger effect = lower value 1 | locus YDL040C, strain nat1, stronger effect = lower value 1 | locus YDR001C, strain nth1, stronger effect = lower value 0.996 | locus YDR069C, strain doa4, stronger effect = lower value 0.995 | locus YDR137W, strain rgp1, stronger effect = lower value 1.01 | locus YDR159W, strain sac3, stronger effect = lower value 0.982 | locus YDR195W, strain ref2 0.977 | locus YDR297W, strain sur2, stronger effect = lower value 0.995 | locus YDR334W, strain swr1, stronger effect = lower value 1 | locus YDR335W, strain msn5, stronger effect = lower value 1 | locus YDR392W, strain spt3, stronger effect = lower value 0.968 | locus YEL003W, strain gim4, stronger effect = lower value 0.994 | locus YEL037C, strain rad23, stronger effect = lower value 1.01 | locus YEL061C, strain CIN8 (second series), stronger effect = lower value 0.999 | locus YER015W, strain faa2, stronger effect = lower value 0.989 | locus YER016W, strain bim1, stronger effect = lower value 1.01 | locus YER111C, strain swi4, stronger effect = lower value 1 | locus YER155C, strain BEM2 (second series), stronger effect = lower value 1 | locus YFR010W, strain ubp6, stronger effect = lower value 1.01 | locus YGL167C, strain pmr1, stronger effect = lower value 0.993 | locus YGL173C, strain kem1, stronger effect = lower value 0.997 | locus YGL227W, strain vid30, stronger effect = lower value 0.998 | locus YGL240W, strain doc1, stronger effect = lower value 0.988 | locus YGL253W, strain hxk2, stronger effect = lower value 0.998 | locus YHR013C, strain ard1, stronger effect = lower value 0.997 | locus YHR027C, strain rpn1, stronger effect = lower value 0.992 | locus YHR030C, strain SLT2, stronger effect = lower value 0.995 | locus YHR079C, strain IRE1, stronger effect = lower value 0.992 | locus YHR142W, strain chs7, stronger effect = lower value 1.02 | locus YJL092W, strain hpr5, stronger effect = lower value 0.995 | locus YJL095W, strain BCK1 (second series), stronger effect = lower value 0.99 | locus YJL095W, strain BCK1, stronger effect = lower value 0.981 | locus YJL115W, strain asf1, stronger effect = lower value 0.995 | locus YJL129C, strain trk1, stronger effect = lower value 1.02 | locus YJL154C, strain vps35, stronger effect = lower value 0.997 | locus YJL164C, strain tpk1, stronger effect = lower value 1.01 | locus YJL166W, strain qcr8, stronger effect = lower value 0.998 | locus YJL187C, strain SWE1, stronger effect = lower value 0.99 | locus YJR066W, strain TOR1, stronger effect = lower value 0.931 | locus YKL160W, strain elf1, stronger effect = lower value 1.01 | locus YKR026C, strain gcn3, stronger effect = lower value 0.979 | locus YKR091W, strain srl3, stronger effect = lower value 0.994 | locus YLL001W, strain dnm1, stronger effect = lower value 1.01 | locus YLL026W, stronger effect = lower value 0.995 | locus YLL041C, strain sdh2, stronger effect = lower value 1 | locus YLR027C, strain aat2, stronger effect = lower value 1 | locus YLR113W, strain HOG1, stronger effect = lower value 0.969 | locus YLR221C, strain rsa3, stronger effect = lower value 1 | locus YLR258W, strain gsy2, stronger effect = lower value 0.998 | locus YLR262C, strain YPT6 (second series), stronger effect = lower value 0.992 | locus YLR320W, strain mms22, stronger effect = lower value 1 | locus YLR342W, strain FKS1, stronger effect = lower value 0.994 | locus YLR357W, strain rsc2, stronger effect = lower value 0.994 | locus YLR370C, strain arc18, stronger effect = lower value 0.995 | locus YLR384C, strain iki3, stronger effect = lower value 0.992 | locus YML120C, strain ndi1, stronger effect = lower value 0.992 | locus YMR058W, strain fet3, stronger effect = lower value 0.998 | locus YMR125W, strain sto1, stronger effect = lower value 0.994 | locus YMR129W, stronger effect = lower value 1.01 | locus YMR205C, strain PFK2, stronger effect = lower value 0.967 | locus YMR231W, strain pep5, stronger effect = lower value 0.998 | locus YNL071W, strain lat1, stronger effect = lower value 1.01 | locus YNL183C, strain NPR1, stronger effect = lower value 0.933 | locus YNL209W, strain ssb2, stronger effect = lower value 0.997 | locus YNL248C, strain rpa49, stronger effect = lower value 0.998 | locus YNL322C, strain KRE1 (second series), stronger effect = lower value 0.998 | locus YNR049C, strain mso1, stronger effect = lower value 1 | locus YOR001W, strain rrp6, stronger effect = lower value 1 | locus YOR070C, strain gyp1, stronger effect = lower value 0.999 | locus YOR080W, strain dia2, stronger effect = lower value 0.994 | locus YOR083W, strain WHI5, stronger effect = lower value 0.997 | locus YOR106W, strain vam3, stronger effect = lower value 1.01 | locus YOR231W, strain MKK1, stronger effect = lower value 0.991 | locus YOR265W, strain rbl2, stronger effect = lower value 1.01 | locus YOR270C, strain vph1, stronger effect = lower value 1.03 | locus YOR290C, strain snf2, stronger effect = lower value 0.995 | locus YPL051W, strain arl3, stronger effect = lower value 1.02 | locus YPL078C, strain atp4, stronger effect = lower value 1.02 | locus YPL106C, strain sse1, stronger effect = lower value 0.984 | locus YPL240C, strain hsp82, stronger effect = lower value 0.992 | locus YPL256C, strain CLN2, stronger effect = lower value 0.987
